HTT cytoprotect – protects HTT-Q103 PC12 cells, measured by ATP. PC12 HTT-Q103 induced, cytoprotection, ATP luminescence, 40 h. Potency, µM (highest dose often 56.4 µM), actives largely listed as activators. 230,000 compounds, 0.14% hits. AID 1471; note: nearly all actives have a fitted effect of over 45% in size
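Stable PC12 Q103-GFP cells in serum-supplemented, phenol red-free DMEM; induction by tebufenozide at 100 nM final; compound dose series; cell viability quantified luminescently from ATP.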
PNC inhibitor – perinucleolar compartment assembly inhibition. 140,000 compounds, 3.1% hits. PC3M PTB-GFP, PNC prevalence imaging, 16 h; stronger effect = lower value. AID 2417. activity change (PNC), negative = inhibition, % at 10 µM;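 active = readout at or below -70, meaning at least 70% loss of cells showing the perinucleolar compartment, a nuclear body marking cancer cells; inconclusive = readout between -30 and a set limit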
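PC3M cells stably expressing PTB-GFP, 750–1000 cells/well, treated 16 h at 37 °C with compound (23 nl of library stock), in duplicate. After paraformaldehyde fixation and Hoechst stain, imaged at 20x; PNC prevalence scored by image analysis.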
ALDH1A1 block – inhibitors of human aldehyde dehydrogenase 1A1. 220,000 compounds, 7.3% hits. AID 1030. Purified ALDH1A1, NADH fluorescence, propionaldehyde substrate. Potency, µM (series often up to 75.3 µM), usual class: inhibitors; active = well fitted inhibition curve with a large enough effect, not every such curve was filed as active; inconclusive = small, poorly fitted or top-dose-only effect, or another doubt; inactive = no such curve, though single readings can be large or run the other way
HTT aggregate – mutant huntingtin aggregation inhibition. PC12 HttQ103-GFP aggregates, Acumen cytometry, 40 h. Potency, µM (titrated, usually from 46.1 µM), most hits filed as inhibitors. 220,000 compounds, 1.1% hits; note: nearly all actives have a fitted effect of over 60% in size
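Huntingtin Q103 exon 1–GFP aggregates in induced PC12 cells (100 nM tebufenozide) were quantified by cytometry from lysates, with compounds dosed in titration.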
HPGD inh – HPGD (human) dehydrogenase inhibition. P15428. purified HPGD, NADH fluorescence kinetic, PGE2 substrate. Potency, µM, hits mostly inhibitors. 150,000 compounds, 4.3% hits. AID 894; active = well fitted inhibition curve with a large enough effect, not every such curve was filed as active; inconclusive = small, poorly fitted or top-dose-only effect, or another doubt; inactive = no such curve, though single readings can be large or run the other way
Target sequence (P15428 whole entry, looked up): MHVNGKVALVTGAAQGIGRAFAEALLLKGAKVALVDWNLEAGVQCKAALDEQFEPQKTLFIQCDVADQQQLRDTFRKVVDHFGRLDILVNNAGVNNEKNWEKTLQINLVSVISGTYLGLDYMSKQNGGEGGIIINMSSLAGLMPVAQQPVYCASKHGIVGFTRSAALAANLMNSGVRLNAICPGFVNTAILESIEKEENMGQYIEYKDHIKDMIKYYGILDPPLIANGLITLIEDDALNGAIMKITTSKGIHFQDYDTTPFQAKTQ
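20 nM HPGD preincubated 15 min at room temperature with compound in 50 mM Tris-HCl pH 8, 0.01% Tween 20. Started with 1 mM NAD+ and 30 uM prostaglandin E2; NADH fluorescence (360/450 nm) read 5 times over 30-s intervals, last minus first.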
CBFb RUNX1 block – CBF-beta/RUNX1 interaction disruption. AlphaScreen CBFb-His/RUNX1-biotin binding, biochemical. Q01196+Q13951. 230,000 tested, under 10 active. Potency, µM (titrated, usually from 59.8 µM), hits mostly inhibitors. AID 1477
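CBF-beta (His) and RUNX1 (biotin), 30 nM each; 20 min preassociation; + compound, 15 min; + beads 50 ng each (Ni, streptavidin), 90 min; RT; AlphaScreen read.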
Numbers stand for hits; i = inactive; ? = inconclusive; nt = no result shown; [ ] = another dose, or the depositor's remark. Hits are enriched below; roughly 11% of the tested compounds scored in any of these assays. Unless noted, calls come from the whole dose curve; as a rule, active = well fitted curve in the direction sought with a large enough effect; inconclusive = small, poorly fitted or top-dose-only effect, or another doubt; inactive = no such curve, though single readings can be large; an effect the other way counts as inactive or inconclusive.

SMILES	HTT cytoprotect	PNC inhibitor	ALDH1A1 block	HTT aggregate	HPGD inh	CBFb RUNX1 block
COCC(=O)Nc1ccc(C(C)C)cc1	i	?	i	i	18µM	i
O=C(CCSc1nnc2scc(-c3ccccc3)n12)NCc1ccc2c(c1)OCO2	i[0.074 µM]	i	i	i	?	i
CO/N=C(\C)CCN1CCCCc2nc(C)c(C)cc21	i[10 µM]	nt	i[13.5 µM]	nt	nt	i[13.1 µM]
CCOC(=O)C1CCCN(C(=O)c2cc(-c3ccc(C)cc3)on2)C1 (configuration not stated)	i[0.074 µM]	i	i	i	15.8µM	i
O=C(Nc1cc(S(=O)(=O)Nc2ccc(Cl)cc2)ccc1N1CCCCC1)c1ccc(F)cc1Cl	i[10 µM]	?	32µM	?	?	i
O=[N+]([O-])c1cc(/C=N/O)ccc1Sc1ccccc1	i	i	?	?	25.1µM	i
O=C(N/N=C/c1ccc(F)cc1)c1ccccc1	i	nt	i	i	nt	i
O=C(CN1CCC(C(O)(c2ccccc2)c2ccccc2)CC1)Nc1ccccc1	i	i	i	?	i	i
COc1ccc(/C=N/NC(=S)NC2CCS(=O)(=O)C2)cc1OC (configuration not stated)	i	-100.0	i	i	?	i
CN(C)c1ccc(C2(O)C(=O)c3ccccc3C2=O)cc1	nt	i	i	i	i	i
CCOc1cc(C=O)cc(Br)c1OCC(=O)NCCc1ccccc1	i[10 µM]	nt	6.31µM	i	nt	i
O=C(Nc1ccc(Cl)cc1)NC1CCCC1Cc1ccco1 (configuration not stated)	i[1.9 µM]	i	13µM	?	i	i
CC(=O)N1CCC[C@@]2(CCN(C(c3ccccc3)c3ccccc3)C2)C1	i	nt	i	nt	i	nt
COc1ccc(OC)c(Nc2cc(-c3ccccc3)nc(N)n2)c1	i[10 µM]	?	i	1.26µM	?	i
C=CCOC(=O)C(C(C)=O)C(NC(=O)OC)c1cccs1 (configuration not stated)	?	nt	i[13.5 µM]	nt	nt	i[13.1 µM]
CC1CCCCN1C(=O)CSc1ccc(-c2ccc(F)cc2)nn1 (configuration not stated)	i	?	?	i	22µM	i
COc1ccccc1C(=O)N/N=C(\C)c1ccc(NC(=O)C2CC2)cc1	i[10 µM]	?	i	?	i	i
O=S1(=O)N[C@H]2CC[C@@H]3NS(=O)(=O)N[C@H]4CC[C@H](N1)N4S(=O)(=O)N23	i[10 µM]	nt	i[13.5 µM]	nt	i	nt
Cc1cc2ccccc2n2c(SCC(=O)NCC3CCCO3)nnc12 (configuration not stated)	i	nt	i	i[9.22 µM]	nt	i
Cc1nc([N+](=O)[O-])c(N2CCN(C)CC2)n1Cc1ccccc1	i	-88.1	i	i	i	i
O=c1c(C(c2ccc(O)cc2)c2c(O)nc3n(c2=O)CCS3)c(O)nc2n1CCS2	i	i	13µM	i	13µM	i
O=C(CCN1C(=O)c2ccccc2C1=O)Nc1ccc2c(c1)OCCO2	i[10 µM]	-88.7	?	i	i	i
O=C(NC1CCCc2ccccc21)c1cc(S(=O)(=O)N2CCOCC2)ccc1F (configuration not stated)	i	nt	?	i	nt	i
CN(c1ccccc1C(=O)Nc1ccc(S(=O)(=O)N2CCCC2)cc1)S(C)(=O)=O	i	i	12.6µM	i	i	i
O=c1cnc2cnc(N3CCNCC3)nc2n1C1CC1	i	nt	?	nt	nt	nt
COC(=O)Cc1ccc2sc(-c3ccccc3)nc2c1	i[10 µM]	i	i	i	?	i
O=C1CC(c2ccccc2F)c2c(c3ccccc3[nH]c2=O)O1 (configuration not stated)	i[10 µM]	nt	nt	i[9.22 µM]	nt	i
Cc1c(Cl)cccc1NC(=O)C[C@H]1Sc2ccccc2NC1=O	i[10 µM]	nt	i[13.5 µM]	nt	i	nt
CC[C@H](C)[C@H](N)C(=O)N[C@H]1CCC(=O)NCC(C(=O)N[C@@H](Cc2ccc(O)cc2)C(=O)N[C@@H](CCCNC(=N)N)C(=O)N[C@@H](CC(C)C)C(=O)N[C@@H](CCCNC(=N)N)C(=O)N[C@@H](Cc2ccc(O)cc2)C(N)=O)NC(=O)[C@@H]2CCCN2C(=O)[C@@H](NC(=O)[C@@H](N)[C@@H](C)CC)CCC(=O)NCC(C(=O)N[C@@H](Cc2ccc(O)cc2)C(=O)N[C@@H](CCCNC(=N)N)C(=O)N[C@@H](CC(C)C)C(=O)N[C@@H](CCCNC(=N)N)C(=O)N[C@@H](Cc2ccc(O)cc2)C(N)=O)NC(=O)[C@@H]2CCCN2C1=O (some centres not stated)	nt	nt	nt	nt	nt	i
CC(=O)N1CC=CC1(CC(C)C)C(=O)NCc1ccccn1 (configuration not stated)	i	nt	i	nt	i	i

Screening data (PubChem BioAssay)
